Data on 32 molecules can be found in PubChem BioAssay (NCATS).

The test system of experiment [1] is Zika virus NS2B-NS3 protease (unlinked complex). Kind of experiment: Primary screen GU Rhodamine qHTS for Zika virus inhibitors: Unlinked NS2B-NS3 protease assay (AID 1347159). For activity change, negative = inhibition: % is set by controls: 0 for no effect and ±100 for the full control effect. Note: nearly all actives have a fitted effect of over 60% in size. Note: potency is the fitted concentration of half-maximal effect. The procedure, abridged:
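Percent inhibition came from the 15-min rise in Rhodamine110 fluorescence (1.5 microM substrate, ~15% conversion), normalized to no-inhibitor and no-enzyme wells and Hill-fitted. Unlinked protease, 25 nM, pH 8.0 Tris buffer; compounds up to 114 microM, 15-min preincubation.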

Experiment [2] concerns Zika virus NS2B-NS3 protease (linked construct). The experiment can be described thus: Primary screen NINDS Rhodamine qHTS for Zika virus inhibitors (AID 1347160). For activity change, negative = inhibition: % is set by controls: 0 for no effect and ±100 for the full control effect. Note: nearly all actives have a fitted effect of over 55% in size. Note: potency is the fitted concentration of half-maximal effect. The procedure, abridged: (§1)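 Rhodamine110-peptide cleavage (1.5 µM substrate) by 25 nM linked NS2B-NS3 enzyme at pH 8.0 (Tris, Tween 20), after 15 min RT preincubation with compounds; 15-min fluorescence change normalized to controls and Hill-fitted.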
On the technique in general: Quantitative high-throughput screening tests each substance at several concentrations.

Experiment [3] in a line: Confirmatory screen GU Rhodamine qHTS for Zika virus inhibitors qHTS (AID 1347157). Note: potency is the fitted concentration of half-maximal effect; nearly all actives have a fitted effect of over 70% in size. The procedure, abridged: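 Enzyme 25 nM in Tris-HCl pH 8.0 + 0.01% Tween 20; compounds up to 114 microM, 15 min RT dark; + Rhod110 substrate 1.5 microM; read t0 and 15 min; delta fluorescence → % inhibition → 4-parameter Hill fit.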
Experiment [4] can be described thus: Confirmatory screen NINDS Rhodamine qHTS for Zika virus inhibitors (AID 1347161). Note: potency is the fitted concentration of half-maximal effect; nearly all actives have a fitted effect of over 60% in size. The procedure, abridged: as §1
Experiment [5] is described as follows: Tertiary RLuc qRT-PCR qHTS assay for Zika virus inhibitors (AID 1347169). Note: top concentration of the series differs between compounds; % is set by controls: 0 for no effect and ±100 for the full control effect; nearly all actives have a fitted effect of over 55% in size. The procedure, abridged: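 Orthogonal cell-based infection assay using recombinant ZIKV-RLuc (Cambodian) in Vero cells; compound added prior to virus at MOI 1-2. Incubation lasts 48-72 hrs at 37 degrees C before live-cell Renilla substrate is added and luminescence measured.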
Background: Real-time PCR tracks product formation cycle by cycle.

Experiment [6] deals with Zika virus NS2B-NS3 protease. Kind of experiment: Primary screen GU AMC qHTS for Zika virus inhibitors (AID 1347154).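 Note: 0% = no-inhibitor control and -100% = no-enzyme control; nearly all actives have a fitted effect of over 70% in size.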 The procedure, abridged:
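Unlinked Zika NS2B hydrophilic domain/NS3 protease domain noncovalent complex (25 nM final) in 10 mM Tris-HCl pH 8.0, 0.01% Tween 20, with AMC peptide substrate. Fluorescence (ex 340, em 450 nm) change over 15 min, room temperature; percent inhibition fitted to 4-parameter Hill equation.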

For experiment [7], the target named is Lysine-specific demethylase 5B (Homo sapiens) (UniProt Q9UGL1). Kind of experiment: Optimization screen for KDM5B Histone Demethylases FDH coupled qHTS against the LOPAC library (AID 1347166). Note: 0% is about no effect. The procedure, abridged: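 KDM5BDeltaAP (200nM final) in 50mM HEPES pH 7.5, 0.01% Tween-20 was preincubated with compound for 10 min at room temperature. A substrate mix of 12.5uM H3K4Me3, 25uM a-ketoglutarate, ascorbate, Fe2+, NAD+ and formaldehyde dehydrogenase was then added. NADH fluorescence (340/450 nm) was read initially and after 30 min.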

Experiment [8] relates to Zika virus NS2B-NS3 protease (linked). Kind of experiment: 384 well plate NINDS AMC confirmatory qHTS for Zika virus inhibitors (AID 1347163). Note: potency is the fitted concentration of half-maximal effect; nearly all actives have a fitted effect of over 50% in size. As to conditions: Recombinant NS2B-NS3 protease, Ac-VKTGKR-AMC fluorescence. The procedure, abridged: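 Fluorescence at 355/460 nm was read after 25 minutes of cleavage of 30 microM Ac-VKTGKR-AMC at room temperature, in the dark. Before substrate addition, compounds (up to 1 mM final) sat ~15 minutes with 5, 30 or 60 nM linked protease. Signals were normalized to no-enzyme and no-inhibitor wells.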

For experiment [9], the system named is Zika virus NS2B-NS3 protease (linked construct). The experiment can be described thus: 384 well plate NINDS Rhodamine confirmatory qHTS for Zika virus inhibitors (AID 1347164). Note: potency is the fitted concentration of half-maximal effect; nearly all actives have a fitted effect of over 65% in size. The procedure, abridged:
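Compounds are incubated about 15 minutes with linked protease (5, 30 or 60 nM final). Rhodamine 110-tagged Ac-LKRR substrate (10 microM final) is added and fluorescence measured after 25 minutes.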

Experiment [10] is described as follows: Vero cells viability qHTS for Zika virus inhibitors (AID 1347167). Note: % is set by controls: 0 for no effect and ±100 for the full control effect. The procedure, abridged:
(§2)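 To flag cytotoxic protease inhibitors, viability is measured by ATP-dependent luminescence (CellTiter Glo) after cells attached overnight receive compound for 24 to 48 hours in DMEM with 4% FBS.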

Experiment [11] is described as follows: HepG2 cells viability qHTS for Zika virus inhibitors (AID 1347168). Note: % is set by controls: 0 for no effect and ±100 for the full control effect. The procedure, abridged:
as §2

SMILES strings stand for the structures. Inconclusive results are not listed. Values without a mark were called inactive. Calls of active or inactive are those of the source. Calls come from the whole dose curve; as a rule, active = well fitted curve in the direction sought with a large enough effect; inconclusive = small, poorly fitted or top-dose-only effect, or another doubt; inactive = no such curve, though single readings can be large; an effect the other way counts as inactive or inconclusive.

Sequence of Lysine-specific demethylase 5B (Homo sapiens) (Q9UGL1 whole entry, looked up): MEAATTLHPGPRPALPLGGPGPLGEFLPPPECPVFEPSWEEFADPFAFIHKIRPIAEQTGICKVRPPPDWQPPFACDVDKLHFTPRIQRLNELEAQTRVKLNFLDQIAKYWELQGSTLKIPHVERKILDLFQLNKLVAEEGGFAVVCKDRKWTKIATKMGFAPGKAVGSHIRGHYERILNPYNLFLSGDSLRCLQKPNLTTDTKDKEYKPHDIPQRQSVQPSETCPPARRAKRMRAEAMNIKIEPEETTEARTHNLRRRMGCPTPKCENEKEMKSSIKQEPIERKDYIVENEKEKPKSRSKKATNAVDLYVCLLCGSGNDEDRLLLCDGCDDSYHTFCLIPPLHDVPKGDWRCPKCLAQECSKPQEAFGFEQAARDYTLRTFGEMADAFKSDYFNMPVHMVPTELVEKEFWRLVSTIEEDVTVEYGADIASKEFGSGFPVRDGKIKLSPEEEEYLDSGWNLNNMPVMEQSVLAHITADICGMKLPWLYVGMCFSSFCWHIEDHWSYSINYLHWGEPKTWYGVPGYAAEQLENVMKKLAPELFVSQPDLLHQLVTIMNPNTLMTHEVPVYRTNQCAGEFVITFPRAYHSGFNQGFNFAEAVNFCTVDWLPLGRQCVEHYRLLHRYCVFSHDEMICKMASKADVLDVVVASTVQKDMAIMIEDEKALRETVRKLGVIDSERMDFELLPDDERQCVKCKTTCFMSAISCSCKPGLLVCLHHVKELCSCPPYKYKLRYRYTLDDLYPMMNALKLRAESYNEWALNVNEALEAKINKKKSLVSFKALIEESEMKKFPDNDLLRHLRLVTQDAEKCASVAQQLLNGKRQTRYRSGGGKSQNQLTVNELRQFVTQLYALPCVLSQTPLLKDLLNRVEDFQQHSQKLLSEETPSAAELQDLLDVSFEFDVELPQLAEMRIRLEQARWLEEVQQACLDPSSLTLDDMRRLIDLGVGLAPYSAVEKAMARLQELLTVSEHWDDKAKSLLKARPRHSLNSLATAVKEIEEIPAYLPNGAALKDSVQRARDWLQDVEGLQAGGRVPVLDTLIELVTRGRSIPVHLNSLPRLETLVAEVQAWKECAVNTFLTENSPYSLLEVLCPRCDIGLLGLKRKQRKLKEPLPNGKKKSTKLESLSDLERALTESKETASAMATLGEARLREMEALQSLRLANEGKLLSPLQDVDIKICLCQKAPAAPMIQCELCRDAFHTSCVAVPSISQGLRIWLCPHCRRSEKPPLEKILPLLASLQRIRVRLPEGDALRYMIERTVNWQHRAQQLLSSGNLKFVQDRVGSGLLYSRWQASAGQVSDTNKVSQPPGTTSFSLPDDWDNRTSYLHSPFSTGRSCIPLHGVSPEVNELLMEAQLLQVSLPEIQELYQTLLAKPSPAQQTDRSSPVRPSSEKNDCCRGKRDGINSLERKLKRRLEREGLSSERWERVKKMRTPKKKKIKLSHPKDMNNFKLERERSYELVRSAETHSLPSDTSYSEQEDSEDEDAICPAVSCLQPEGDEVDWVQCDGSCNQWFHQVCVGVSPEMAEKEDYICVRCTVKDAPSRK

Turning to `CCCCCCn1c(=O)c(C(=O)Nc2ccc(C(=O)OCCC)cc2)c(O)c2ccccc21`, the activity change, negative = inhibition in experiment [1] is -4.23% [at 19.1 µM]. Also, the outcome in experiment [2] was “inactive [at 10.7 µM]”.

On to `Oc1ccc2c3c1O[C@H]1[C@H](N(CCCl)CCCl)CC[C@@]4(O)[C@@H](C2)N(CC2CC2)CC[C@]314`, for which the activity change, negative = inhibition in experiment [1] was -3.74% [at 19.1 µM]. The outcome in experiment [2] is “inactive [at 10.7 µM]”.

Take `COc1c(C(C)C)cc2c(c1O)[C@@]1(C(=O)O)CCCC(C)(C)C1CC2` (stereo partly specified): the Potency in [3] was 6.85 µM (active); in experiment [1] it was 6.31 µM (active); in experiment [4], 9.67 µM (active). Moreover, the Potency result in experiment [2] and in experiment [5] was “inactive” in each case.

As for `COC(=O)C1(C)CCC(O)C2(C)c3cc(O)c(C(C)C)cc3C(O)C(OC(C)=O)C12` (stereo unspecified), the Potency in experiment [3] is 24.2 µM (active); in [4] it was 27.1 µM (active). Besides, the Potency entry in experiment [1] and in experiment [5] was “inactive” throughout.

For `CN1CCC[C@@H]1Cc1c[nH]c2ccc(Nc3ncccc3[N+](=O)[O-])cc12`, the Potency result in experiment [1] and in experiment [2] was “inactive” throughout.

`Oc1ccc2c3c1O[C@H]1c4[nH]c5ccccc5c4C[C@@]4(O)C(C2)N(CC2CC2)CCC314` (stereo partly specified): the Potency result in experiment [6] and in [7] was “inactive” throughout.

Regarding `NCC(CP(=O)(O)O)c1ccc(Cl)cc1` (stereo unspecified), the Potency result in experiment [6] and in experiment [7] was “inactive” each time.

Regarding `CCCN(CCC)[C@@H]1CCc2cccc(O)c2C1`, the Potency entry in experiment [6] and in [7] was “inactive” throughout.

With `C[C@@]1(C(=O)O)CC[C@]2(C)CC[C@]3(C)C4=CC(=O)c5cc(O)c(O)cc5[C@]4(C)CC[C@@]3(C)[C@@H]2C1`, the Potency in experiment [3] was 2.42 µM (active); in experiment [1] it was 3.98 µM (active); in experiment [2] it was 7.94 µM (active); in experiment [4], 1.36 µM (active); in [8], 56.2 µM (active); in experiment [9], 1.12 µM (active). Besides, the result in experiment [10] and in experiment [11] was inactive. The Potency result in experiment [5] is “inactive”.

Take `C[N+](C)(C)CCOC(=O)CBr`: the Potency result in experiment [6] and in [7] was “inactive” throughout.

Turning to `CP(=O)(O)C1=CCNCC1`, the Potency result in experiment [6] and in experiment [7] was “inactive” in each case.

For `C[C@@H]1C(=O)O[C@H]2[C@H](O)[C@@]34[C@@H]5OC(=O)[C@@]3(O[C@@H]3OC(=O)[C@@H](O)[C@@]34[C@H](C(C)(C)C)[C@H]5O)[C@@]12O`, the Potency result in [1] and in [2] was “inactive” each time.

`C[C@H]1C(=O)O[C@H]2[C@H](O)[C@]34C5OC(=O)[C@]3(O[C@@H]3OC(=O)[C@H](O)C34[C@H](C(C)(C)C)[C@H]5O)C12O` (stereo partly specified): the Potency entry in [1] and in experiment [2] was “inactive” throughout.

Regarding `CN1[C@H]2C[C@H](OC(=O)[C@H](CO)c3ccccc3)C[C@@H]1[C@@H](O)C2`, the Potency result in experiment [1] and in [2] was “inactive” throughout.

In the case of `CCC(C)(OC(C)=O)C(=O)O[C@H]1[C@H](OC(C)=O)C[C@@H]2[C@@](C)([C@@H]3C[C@H]4C=CO[C@H]4O3)[C@H](C)C[C@H](OC(C)=O)[C@@]2(COC(C)=O)[C@@]12CO2` (stereo partly specified), the Potency entry in experiment [1] and in [2] was “inactive” in each case.

As to `C[C@]12CC[C@H]3[C@@H]([C@H](O)CC4=CC(=O)CC[C@@]43C)[C@@H]1CC[C@@H]2O`, the Potency entry in [1] and in experiment [2] was “inactive” in each case.

Turning to `CC(N)Cc1c[nH]c2ccccc12` (stereo unspecified), the Potency result in experiment [1] and in [2] was “inactive” throughout.

Consider `COCC1OC(=O)c2coc3c2C1(C)C1=C(C3=O)C2CCC(=O)C2(C)CC1O` (stereo unspecified), for which the Potency entry in experiment [1] and in experiment [2] was “inactive” throughout.

As for `COC1CC(OC2CCC3(C)C(CCC4C3CCC3(C)C(C5=CC(=O)OC5)C(OC(C)=O)CC43O)C2)OC(C)C1OC1OC(CO)C(O)C(O)C1O` (stereo unspecified), the Potency entry in experiment [1] and in experiment [2] was “inactive” throughout.

As for `CC1=C2C[C@H]3[C@@H](CC=C4C[C@@H](O)CC[C@@]43C)[C@@H]2CC[C@]12O[C@@H]1C[C@H](C)CN[C@H]1[C@H]2C`, the Potency entry in experiment [1] and in [2] was “inactive” in each case.

On to `CC1C/C=C/C(O)C(O)CC/C=C/c2cc(O)cc(O)c2C(=O)O1` (stereo unspecified), for which the Potency result in experiment [1] and in experiment [2] was “inactive” throughout.

On to `CC(C)C1(OO)C=C2C(=O)CC3C(C)(C(=O)O)CCCC3(C)C2CC1` (stereo unspecified), for which the Potency result in experiment [1] and in experiment [2] was “inactive” in each case.

`Cn1ncnc1COc1nn2c(-c3c(F)cccc3F)nnc2cc1C1CCC1`: the Potency entry in experiment [1] and in experiment [2] was “inactive” in each case.

Take `COc1ccccc1CN[C@H]1C2CCN(CC2)[C@H]1C(c1ccccc1)c1ccccc1`: the Potency result in experiment [1] and in experiment [2] was “inactive” throughout.

For `CCc1[nH]c2ccc(OC)cc2c1CCN(C)C`, the Potency result in experiment [1] and in experiment [2] was “inactive” in each case.

In the case of `CC(=O)OC12C(O)C(C)C3(O)C4C=C(C)C(=O)C4CC(CO)=CC3C1C2(C)C` (stereo unspecified), the Potency entry in [1] and in experiment [2] was “inactive” throughout.

Take `COC1CC(OC2CCC3(C=O)C(CCC4C3CCC3(C)C(C5=CC(=O)OC5)CCC43O)C2)OC(C)C1OC1OC(CO)C(O)C(O)C1O` (stereo unspecified): the Potency result in [1] and in experiment [2] was “inactive” in each case.

For `C=C[C@H]1[C@H](O[C@@H]2O[C@H](CO)[C@@H](O)[C@H](O)[C@H]2O)OC=C2C(=O)OCC[C@H]21`, the Potency entry in [1] and in experiment [2] was “inactive” throughout.

In the case of `C[C@@](O)(COc1ccc(C#N)cc1)C(=O)Nc1ccc(C#N)c(C(F)(F)F)c1`, the Potency entry in experiment [1] and in [2] was “inactive” in each case.

For the molecule `COc1cc2c(cc1OC)[C@@]13CCN4CC5=CCO[C@H]6CC(=O)N2[C@H]1[C@H]6[C@H]5C[C@H]43`, the Potency result in experiment [1] and in experiment [2] was “inactive” each time.

On to `CN1[C@@H]2CC[C@H]1CC(OC(=O)C1C=Nc3ccccc31)C2` (stereo partly specified), for which the Potency result in experiment [1] and in experiment [2] was “inactive” in each case.

Take `CN1C(=O)N(c2ccc(C#N)c(C(F)(F)F)c2)C(=O)[C@]1(CO)c1ccccc1`: the Potency entry in experiment [1] and in experiment [2] was “inactive” each time.
